Reference: PubChem BioAssay
Activity calls are given as the source filed them.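 Rule for the calls, unless noted: active = inhibition above 20% together with a positive visual image hit; inconclusive = visual image hit but inhibition not above 20%; inactive = no visual image hit.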

Tests used:
[1] = inhibitors of TNFa-induced NFkB p65 translocation, primary screen, imaging, HUVEC, MLSMR starter and 10KST1 sets (AID 438); conditions: HUVEC TNFa-induced p65 nuclear translocation; cell count: measured here: nuclei count (cytotoxicity indicator), at 2.08 µM; inhibition: at 2 µM, stronger effect = higher value, 0% TNFa-plus-vehicle, 100% no-TNFa wells;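 note: compound added about 3h40 before a 20 min TNFalpha stimulation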;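 for inhibition: signal is the nuclear over cytoplasmic p65 intensity ratio per well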
[2] = inhibitors of mutant huntingtin aggregation, primary screen, imaging, exon1htt(103Q)mCFP cells, high-content imaging (AID 483;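 active = visual image review flags a hit and inhibition of aggregation exceeds 20%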;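 note: compound exposure lasted 3 days before fixation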;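 for nuclei count: percent of the per-plate median nuclei count of sample wells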); conditions: exon1htt(103Q)mCFP cell line, aggregate imaging, at 2 µM; inhibition of aggregation: stronger effect = higher value; nuclei count: measured here: cell count, toxicity
[3] = inhibitors of E-selectin induction by TNFa, primary screen, imaging, HUVEC, immunofluorescence, MLSMR starter and 10KST1 sets (AID 487;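 active = visually confirmed hit in the image check and inhibition above 20%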;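 for inhibition: signal is fraction of cell area covered by stained E-selectin grains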;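 for nuclei count: 100% = median nuclei count of all wells on the same plate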); conditions: HUVEC TNFalpha-induced E-selectin immunofluorescence imaging, at 2 µM; inhibition: stronger effect = higher value; nuclei count: measured here: cell number, toxicity
[4] = molecular target: Voltage-gated potassium channel subunit beta-2 (Rattus norvegicus) (UniProt P62483); assay: KvBeta enzyme negative modulators, primary screen, biochemical, NADPH fluorescence (AID 622;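 active = fluorescence slope higher than the sample average by over 3 SD, cut at about -0.22 in these data, passing the limit was not always enough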;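 note: slope of raw intensity against log time taken from 70 to 1610 s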); conditions: recombinant KvBeta, 4-cyanobenzaldehyde reduction, at 10 µM, stronger effect = higher value
Voltage-gated potassium channel subunit beta-2 (Rattus norvegicus), sequence (P62483 whole entry, looked up): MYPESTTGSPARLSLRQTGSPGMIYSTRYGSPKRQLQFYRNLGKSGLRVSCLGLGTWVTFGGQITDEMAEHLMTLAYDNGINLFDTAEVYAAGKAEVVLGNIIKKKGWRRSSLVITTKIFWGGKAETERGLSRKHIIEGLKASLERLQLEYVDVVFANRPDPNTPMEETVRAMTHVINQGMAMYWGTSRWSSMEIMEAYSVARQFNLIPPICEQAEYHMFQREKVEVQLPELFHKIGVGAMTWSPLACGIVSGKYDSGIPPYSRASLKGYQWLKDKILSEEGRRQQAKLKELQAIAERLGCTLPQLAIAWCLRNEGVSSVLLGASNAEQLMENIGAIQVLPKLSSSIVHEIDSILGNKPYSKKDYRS

[5] = molecular target: Voltage-gated potassium channel subunit beta-2 (Rattus norvegicus) (UniProt P62483); assay: KvBeta positive modulators, primary screen, biochemical, NADPH fluorescence (AID 623;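 active = NADPH fluorescence slope more negative than the mean of all samples by about 3 SD, 99.7% confidence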;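 note: fluorescence intensity change per second fitted from 20 to 320 s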); conditions: Recombinant KvBeta, NADPH fluorescence decrease slope, 10 min; at 10 µM; stronger effect = lower value
[6] = molecular target: Alpha-2C adrenergic receptor (Homo sapiens) (UniProt P18825); assay: modulators of alpha2C/GIRK thallium flux, primary screen, cell-based, HEK293 alpha2C/GIRK1/2 (AID 624;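 active = fluorescence slope after compound addition differing from the mean of all screened samples at 99.7% confidence, in either direction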;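 note: slope of fluorescence ratio to pre-addition baseline per second over 15 to 24 s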); conditions: thallium flux BTC fluorescence, at 10 µM, actives lie on both sides
Alpha-2C adrenergic receptor (Homo sapiens), sequence (P18825 whole entry, looked up): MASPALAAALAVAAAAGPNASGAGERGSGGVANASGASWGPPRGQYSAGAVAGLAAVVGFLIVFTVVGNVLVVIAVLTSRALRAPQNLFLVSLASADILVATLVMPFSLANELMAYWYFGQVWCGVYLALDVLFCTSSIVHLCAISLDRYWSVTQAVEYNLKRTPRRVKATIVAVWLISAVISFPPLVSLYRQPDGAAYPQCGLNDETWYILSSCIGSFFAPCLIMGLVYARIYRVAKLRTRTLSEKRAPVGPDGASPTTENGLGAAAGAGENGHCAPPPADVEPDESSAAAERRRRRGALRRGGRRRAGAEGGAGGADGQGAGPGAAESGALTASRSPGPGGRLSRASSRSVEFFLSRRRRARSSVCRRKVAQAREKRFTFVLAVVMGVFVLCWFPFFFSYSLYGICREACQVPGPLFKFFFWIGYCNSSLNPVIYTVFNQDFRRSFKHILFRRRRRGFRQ

[7] = inhibitors of Sendai virus-induced IRF3 signaling, primary screen, TLR/RLR signaling modifier project, cell-based, Sendai virus stimulus, luciferase, 10K MLSCN set (AID 602276;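 active = inhibition at or above 50% at 10 µM; inactive = inhibition below 50%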;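 note: firefly luciferase from ISG56 promoter only with Renilla not read in this screen; 0% = Sendai virus plus DMSO and 100% = medium plus DMSO without virus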); conditions: HEK293 RL24 IRF3 luciferase reporter, at 10 µM, stronger effect = higher value
[8] = inhibitors of poly I:C-induced TLR3 signaling, primary screen, cell-based, poly I:C stimulus, luciferase, 10K MLSCN set (AID 602277;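 active = inhibition of the reporter signal at or above 50%; inactive = inhibition below 50%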); conditions: HEK293-TLR3 RL24 IRF3 luciferase reporter, at 10 µM, stronger effect = higher value

| Structure (SMILES) | cell count [1] | inhibition [1] | inhibition of aggregation [2] | nuclei count [2] | inhibition [3] | nuclei count [3] | fluorescence slope [4] | NADPH fluorescence slope [5] | slope [6] | inhibition [7] | inhibition [8] |
| --- | --- | --- | --- | --- | --- | --- | --- | --- | --- | --- | --- |
| CSc1cccc(NS(=O)(=O)c2ccccc2)c1 | 420 | -1.4% (inactive) | -3.4% (inactive) | 99.5% | -38% (inactive) | 106% | -0.283 (inactive) | -2.2e-05 (inactive) | 0.00527 (inactive) | 9.48% (inactive) | 27.9% (inactive) |
| O=C(O)c1c(Cl)c(Cl)c(Cl)c(Cl)c1C(=O)N1CCOCC1 | 530 | -10.7% (inactive) | -17.6% (inactive) | 112% | 12.7% (inactive) | 112% | -0.618 (inactive) | -3.3e-05 (inactive) | 0.00588 (inactive) | 7.47% (inactive) | 5.92% (inactive) |
| COc1ccc(S(=O)(=O)N(CC(=O)N2CCN(c3ccccc3OC)CC2)c2ccccc2)cc1 | 291 | 5.2% (inactive) | -12.6% (inactive) | 104% | 20% (inactive) | 111% | -0.474 (inactive) | -4.9e-05 (inactive) | 0.00648 (inactive) | 8.76% (inactive) | 13.4% (inactive) |
| CCN(CC)CCCNS(=O)(=O)c1ccc(OC)cc1 | 460 | 0.5% (inactive) | -18% (inactive) | 110% | -61.5% (inactive) | 134% | -0.429 (inactive) | -0.000105 (inactive) | 0.00623 (inactive) | 13.6% (inactive) | 27.9% (inactive) |
| O=c1c2ccccc2nc2n1CCN2 | 338 | 4.6% (inactive) | -10.3% (inactive) | 108% | -115% (inactive) | 131% | -0.573 (inactive) | 7.7e-06 (inactive) | 0.00443 (inactive) | 21.2% (inactive) | 20.6% (inactive) |
| CC(C)Cn1c(-c2ccc(F)cc2)n[nH]c1=S | 390 | 2.6% (inactive) | -11.3% (inactive) | 106% | -69.3% (inactive) | 118% | -0.395 (inactive) | -3.7e-05 (inactive) | 0.0039 (inactive) | 9.62% (inactive) | 12.7% (inactive) |
| CSc1nc(=NC(C)=O)ss1 | 723 | -18.1% (inactive) | -0.1% (inactive) | 106% | 22.2% (inactive) | 110% | -0.528 (inactive) | -5.6e-05 (inactive) | 0.00608 (inactive) | 4% (inactive) | 8.14% (inactive) |
| Cc1c(Cl)cccc1N1C(=O)c2ccccc2C1=O | 275 | 7.5% (inactive) | -0.9% (inactive) | 90.5% | 16.9% (inactive) | 93.5% | -0.502 (inactive) | -3.6e-05 (inactive) | 0.00611 (inactive) | -1.09% (inactive) | 15.5% (inactive) |
| CCC(C)(C(=O)NC1CCCCC1)N(CC1CCCO1)C(=O)c1ccccn1 (centres undefined) | 345 | 3% (inactive) | 6.3% (inactive) | 90.8% | -5.3% (inactive) | 104% | -0.418 (inactive) | -8.5e-05 (inactive) | 0.0062 (inactive) | 15.2% (inactive) | 26.8% (inactive) |
| CCn1cc(C(=O)N=c2sc3ccccc3n2C)c(=O)c2ccc(C)nc21 | 450 | 3.7% (inactive) | -5.2% (inactive) | 107% | -27.5% (inactive) | 97.3% | -0.361 (inactive) | -6.4e-05 (inactive) | 0.00595 (inactive) | 6.49% (inactive) | 23% (inactive) |
| C=CCOC(=O)CCC(=O)Nc1cc(OC)nc(OC)n1 | 653 | -12.9% (inactive) | -1.7% (inactive) | 109% | -0.8% (inactive) | 116% | -0.422 (inactive) | -4.9e-06 (inactive) | 0.00745 (inactive) | 12.4% (inactive) | 19.2% (inactive) |
| COc1ccc(N2CCN(c3oc(COc4ccccc4Cl)nc3C#N)CC2)cc1 | 451 | 14.6% (inactive) | 5.4% (inactive) | 95.5% | -33.4% (inactive) | 104% | -0.438 (inactive) | -0.000162 (inactive) | 0.00642 (inactive) | 2.05% (inactive) | 15.7% (inactive) |
| Cc1nc2c(C(=O)O)cnn2c(C)c1Cc1ccccc1F | 606 | -12.2% (inactive) | 11.2% (inactive) | 77.3% | -44.9% (inactive) | 105% | -0.406 (inactive) | 4.6e-06 (inactive) | 0.00393 (inactive) | -2.88% (inactive) | -3.96% (inactive) |
| COc1ccccc1N(CC(=O)Nc1cccnc1)S(C)(=O)=O | 623 | 9.2% (inactive) | 20.5% (inactive) | 92.6% | 58.2% (inactive) | 34.6% | -0.408 (inactive) | -6.4e-05 (inactive) | 0.00671 (inactive) | 7.85% (inactive) | 17.6% (inactive) |
| COc1ccc(C)cc1NC(=O)CSc1nnnn1Cc1ccccc1 | 709 | -1.6% (inactive) | -27.3% (inactive) | 107% | 8.3% (inactive) | 124% | -0.528 (inactive) | -1.1e-05 (inactive) | 0.00685 (inactive) | -7.12% (inactive) | 13.4% (inactive) |
| COc1cccc(C2C(C(=O)c3ccc(C)o3)=C(O)C(=O)N2CCCN(C)C)c1 (centres undefined) | 239 | -10.9% (inactive) | 45.3% (active) | 83.9% | -110% (inactive) | 111% | -0.592 (inactive) | -5.1e-05 (inactive) | 0.00639 (inactive) | 10.4% (inactive) | 15.6% (inactive) |
| CC(=O)CCc1c(C)[nH]c2ccccc2c1=O | 360 | 9.1% (inactive) | -8.9% (inactive) | 123% | -3.8% (inactive) | 102% | -0.523 (inactive) | 6.6e-05 (inactive) | 0.00588 (inactive) | -9.69% (inactive) | -2.97% (inactive) |
| Clc1cccc(-c2nnc3sc(-c4ccccc4)nn23)c1 | 625 | -3% (inactive) | -8% (inactive) | 108% | -30.8% (inactive) | 104% | -0.372 (inactive) | -5.3e-05 (inactive) | 0.0065 (inactive) | -35.9% (inactive) | -59.7% (inactive) |
| CCOC(=O)c1[nH]c(C)c(C(=O)NCC2CCCO2)c1C (centres undefined) | 390 | 2.8% (inactive) | 5.8% (inactive) | 103% | -13.6% (inactive) | 86.3% | -0.608 (inactive) | -7.6e-06 (inactive) | 0.00577 (inactive) | 8.72% (inactive) | 14.8% (inactive) |
| CSc1ccc(Cn2nnc(C(=O)NCc3ccccc3)c2N)cc1 | 570 | -2.3% (inactive) | 17.3% (inactive) | 100% | -74.8% (inactive) | 134% | -0.478 (inactive) | -2e-05 (inactive) | 0.00597 (inactive) | 5.71% (inactive) | 12.9% (inactive) |
| CC(C)(C)NC(=O)NC(=O)COc1ccccc1C#N | 432 | -28.2% (inactive) | -6.3% (inactive) | 108% | -27% (inactive) | 139% | -0.591 (inactive) | 8.6e-06 (inactive) | 0.0068 (inactive) | 2.8% (inactive) | -67.2% (inactive) |
| COCC(=O)N(C)c1nnc(-c2ccccn2)s1 | 433 | 1.4% (inactive) | 16.5% (inactive) | 84.4% | -12.1% (inactive) | 107% | -0.167 (inactive) | -1.3e-05 (inactive) | 0.0059 (inactive) | -7.53% (inactive) | -17.6% (inactive) |
| COc1ccc(N2CCN(Cc3nc4c(c(=O)[nH]c(=O)n4C)n3CC(C)=O)CC2)cc1 | 682 | 0.5% (inactive) | -29.1% (inactive) | 126% | -37.3% (inactive) | 119% | -0.578 (inactive) | -2.9e-05 (inactive) | 0.00484 (inactive) | 4.33% (inactive) | 29.5% (inactive) |
| O=C(NCc1cccnc1)C1c2ccccc2C(=O)N1Cc1ccco1 (centres undefined) | 408 | 4.7% (inactive) | 7% (inactive) | 115% | 50.4% (inactive) | 113% | -0.595 (inactive) | -1.9e-05 (inactive) | 0.00603 (inactive) | 5.3% (inactive) | 11% (inactive) |
| CCc1ccccc1N1CC23C=CC(O2)C(C(=O)O)C3C1=O (centres undefined) | 591 | -3.4% (inactive) | -8.2% (inactive) | 103% | -23.4% (inactive) | 105% | -0.515 (inactive) | -2.2e-05 (inactive) | 0.00685 (inactive) | 12.3% (inactive) | 36.8% (inactive) |
| Cc1c(NC(=O)c2ccc(CN3CCc4ccccc4C3)cc2)c(=O)n(-c2ccccc2)n1C | 593 | -5.6% (inactive) | -45.4% (inactive) | 110% | -70.8% (inactive) | 142% | -0.403 (inactive) | -4.1e-05 (inactive) | 0.0063 (inactive) | 5.86% (inactive) | 7.1% (inactive) |
| CCCCN(CC)CCNC(=O)c1cc2c(C)nc3ccccc3c2o1 | 656 | 0.3% (inactive) | -11.7% (inactive) | 103% | -28.4% (inactive) | 110% | -0.544 (inactive) | -3.2e-05 (inactive) | 0.00664 (inactive) | 5.91% (inactive) | 47% (inactive) |
| COc1cccc(NC(=O)COC(=O)c2ccco2)c1 | 393 | -4% (inactive) | -17.7% (inactive) | 92.3% | -0.6% (inactive) | 122% | -0.47 (inactive) | 7.3e-06 (inactive) | 0.00724 (inactive) | 13.4% (inactive) | 20.6% (inactive) |
| CC(C)Oc1cc2oc(=O)c3c(c2cc1Cl)CCC3 | 385 | 0.8% (inactive) | -21.6% (inactive) | 56.6% | -10.2% (inactive) | 96.1% | -0.445 (inactive) | 2.2e-05 (inactive) | 0.00687 (inactive) | -1.44% (inactive) | -17.4% (inactive) |
